Experimental data as given in PubChem BioAssay.
Activity calls are given as the source filed them. Unless noted, how the calls were made is not given here.

Experiments:
[1] = A549 cell viability effects, profiling panel, calcein-AM fluorescence, 48 h, basal (AID 1162); details: higher = more signal; further: test concentration not given here
[2] = adipocyte viability effects, profiling panel, cell-based, 3T3-L1 adipocytes, calcein-AM fluorescence, 48 h, basal (AID 1163); details: 3T3-L1 adipocytes viability, higher = more signal; further: test concentration not given here
[3] = HepG2 cell viability effects, profiling panel, calcein-AM fluorescence, 48 h, basal (AID 1164); details: higher = more signal; further: test concentration not given here
[4] = MM1S cell viability effects, profiling panel, calcein-AM fluorescence, 48 h, basal (AID 1165); details: higher = more signal;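 further: viability of MM1S multiple myeloma cells under basal unstimulated conditions; test concentration not given here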
[5] = basal RPMI8226 viability, no added stimulus, profiling panel, cell-based, calcein-AM fluorescence, 48 h, PK04 Diversity Set (AID 1166); details: RPMI8226 myeloma viability, higher = more signal;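 further: cells grown under basal conditions without added stimulus; test concentration not given here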
[6] = basal HepG2 mitochondrial membrane potential changes, profiling panel, cell-based, JC-1 fluorescence, 24 h, 100 nL compound (AID 1167); details: higher = more signal; further: test concentration not given here
[7] = basal 3T3-L1 adipocyte mitochondrial potential changes, profiling panel, cell-based, JC-1 fluorescence, 3T3-L1 adipocytes, 24 h, 100 nL compound (AID 1168); details: JC-1 mitochondrial fluorescence, higher = more signal, called active from +8 up or from −8 down; further: test concentration not given here
[8] = basal RPMI8226 mitochondrial membrane potential changes, profiling panel, cell-based, JC-1 fluorescence, 24 h, 100 nL compound (AID 1169); details: RPMI8226 myeloma, JC-1 mitochondrial potential fluorescence, higher = more signal; further: test concentration not given here
[9] = basal MM1S mitochondrial membrane potential changes, profiling panel, cell-based, JC-1 fluorescence, 24 h, 100 nL compound (AID 1170); details: higher = more signal; further: test concentration not given here
[10] = A549 lung cancer cell viability effects, profiling panel, resazurin fluorescence, 24 h, PK04 Diversity Set (AID 1171); details: higher = more signal, called active from +8 up or from −8 down; further: test concentration not given here
[11] = HepG2 liver cancer cell viability effects, profiling panel, resazurin fluorescence, 24 h, PK04 Diversity Set (AID 1172); details: higher = more signal; further: test concentration not given here
[12] = basal S. cerevisiae growth modulation, no modifier, primary screen, OD600, strain BY4716, 24 h, basal condition (AID 1173); details: OD600, 24 h, higher = more signal, called active from +8 up or from −8 down
[13] = MM1S myeloma cell viability, profiling panel, resazurin fluorescence, basal, 24 h, PK04 Diversity Set (AID 1174); details: higher = more signal, called active from +8 up or from −8 down;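 further: MM1S multiple myeloma cell line; test concentration not given here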
[14] = molecular target: Dihydroorotate dehydrogenase (quinone), mitochondrial (Plasmodium falciparum (isolate 3D7)) (UniProt Q08210); assay: PfDHODH enzyme inhibitors, primary screen, biochemical, C-terminal His tag, absorbance 600 nm (AID 1175); details: DCIP absorbance 600 nm, higher = more signal, called active from +8 up or from −8 down;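 further: recombinant parasite enzyme with a five histidine tag at its C terminus; test concentration not given here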
Chain of Dihydroorotate dehydrogenase (quinone), mitochondrial (Plasmodium falciparum (isolate 3D7)) (Q08210 whole entry, looked up): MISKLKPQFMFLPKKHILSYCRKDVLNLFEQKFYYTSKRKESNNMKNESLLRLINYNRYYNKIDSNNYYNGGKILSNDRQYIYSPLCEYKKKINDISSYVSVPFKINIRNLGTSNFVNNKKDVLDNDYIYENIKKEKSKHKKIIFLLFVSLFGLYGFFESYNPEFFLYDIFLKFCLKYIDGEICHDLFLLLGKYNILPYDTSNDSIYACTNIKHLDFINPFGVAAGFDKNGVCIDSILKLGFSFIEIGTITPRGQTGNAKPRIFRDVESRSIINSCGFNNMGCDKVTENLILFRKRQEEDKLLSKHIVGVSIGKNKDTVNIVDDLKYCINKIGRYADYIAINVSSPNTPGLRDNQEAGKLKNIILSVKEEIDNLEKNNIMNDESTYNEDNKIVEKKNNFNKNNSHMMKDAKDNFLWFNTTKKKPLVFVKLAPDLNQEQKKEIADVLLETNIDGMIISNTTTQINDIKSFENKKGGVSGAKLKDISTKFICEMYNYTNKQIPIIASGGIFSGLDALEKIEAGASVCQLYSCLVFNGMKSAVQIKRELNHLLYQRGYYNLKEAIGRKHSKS

[15] = P. aeruginosa biofilm formation inhibitors, primary screen, strain PAO1, LB-PBS medium, absorbance 600 nm (AID 1176); further: test concentration not given here; details: P. aeruginosa PAO1 growth/biofilm, A600, 12 h; higher = more signal
[16] = S. cerevisiae RM11-1a growth modifiers, primary screen, strain RM11-1a, OD600, basal, 24 h (AID 1177); details: OD600, 24 h, higher = more signal, called active from +8 up or from −8 down;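 further: cultures grown under basal conditions with no added stressor; test concentration not given here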
[17] = E. coli acrAB mutant growth effects, primary screen, E. coli filamentation inducers, strain DRC39, OD650, 24 h (AID 1178); details: higher = more signal, called active from +8 up or from −8 down;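 further: growth measured as culture turbidity by optical density at 650 nm; test concentration not given here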
[18] = E. coli acrAB mutant growth effects, primary screen, E. coli filamentation inducers, strain DRC39, OD650, 48 h (AID 1179);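 further: screen aims at cell division blockers that make cells filament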; details: E. coli DRC39 delta-acrAB growth, higher = more signal, called active from +8 up or from −8 down
[19] = RPMI8226 myeloma cell viability, profiling panel, resazurin fluorescence, basal, 24 h, PK04 Diversity Set (AID 1180); details: higher = more signal;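 further: RPMI8826 multiple myeloma cell line at 5000 cells per well; test concentration not given here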
[20] = molecular target: E3 ubiquitin-protein ligase XIAP (Homo sapiens) (UniProt P98170); assay: XIAP binders, primary screen, biophysical, small-molecule microarray, fluorescence 635 nm (AID 1181); details: small-molecule microarray binding, higher = more signal;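 further: score merges 667 nm emission and signal to noise over triplicate slides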
Chain of E3 ubiquitin-protein ligase XIAP (Homo sapiens) (P98170 whole entry, looked up): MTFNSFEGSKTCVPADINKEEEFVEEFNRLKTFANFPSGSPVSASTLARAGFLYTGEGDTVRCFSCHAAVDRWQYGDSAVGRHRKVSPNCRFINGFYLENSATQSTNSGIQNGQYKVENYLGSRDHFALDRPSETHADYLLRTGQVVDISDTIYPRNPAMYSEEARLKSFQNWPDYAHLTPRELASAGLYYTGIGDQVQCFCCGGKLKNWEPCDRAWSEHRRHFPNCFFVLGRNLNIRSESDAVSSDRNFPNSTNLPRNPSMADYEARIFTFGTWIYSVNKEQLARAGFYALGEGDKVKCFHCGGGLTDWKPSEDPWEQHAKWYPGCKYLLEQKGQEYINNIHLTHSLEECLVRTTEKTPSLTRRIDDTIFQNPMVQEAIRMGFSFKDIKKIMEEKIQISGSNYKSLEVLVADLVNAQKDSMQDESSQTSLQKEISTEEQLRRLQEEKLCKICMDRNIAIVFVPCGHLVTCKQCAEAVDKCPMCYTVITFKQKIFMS

O=C1[C@H]2[C@H]3[C@H](O)[C@H](O)CC(=NOC[C@@H](O)COCc4ccco4)[C@@H]3CC[C@H]2C(=O)N1C[C@@H]1CCCO1
z-score [1]: 0.863 | z-score [2]: -1.2 | z-score [3]: -0.128 | z-score [4]: 0.524 | z-score [5]: -0.295 | z-score [6]: 0.607 | z-score [7]: 1.25 (inactive) | z-score [8]: -0.32 | z-score [9]: -0.796 | z-score [10]: 0.0753 (inactive) | z-score [11]: 0.188 | z-score [12]: 0.408 (inactive) | z-score [13]: 0.59 (inactive) | composite z-score [14]: 0.121 (inactive) | z-score [15]: -0.662 (inactive) | z-score [16]: 1.1 (inactive) | z-score [17]: 0.93 (inactive) | z-score [18]: 1.14 (inactive) | z-score [19]: -0.256 | composite z-score [20]: 0.137

CCOC(=O)NN=C1C[C@@H](O)[C@@H](O)[C@@H]2[C@@H]3C(=O)N(c4cccc(Oc5ccccc5)c4)C(=O)[C@@H]3CC[C@@H]12
z-score [1]: -0.382 | z-score [2]: 0.279 | z-score [3]: -1.56 | z-score [4]: -0.454 | z-score [5]: -0.423 | z-score [6]: -0.0933 | z-score [7]: -0.451 (inactive) | z-score [8]: -0.0715 | z-score [9]: 0.524 | z-score [10]: -0.0206 (inactive) | z-score [11]: 0.358 | z-score [12]: -0.22 (inactive) | z-score [13]: -0.285 (inactive) | composite z-score [14]: -0.108 (inactive) | z-score [15]: 0.225 (inactive) | z-score [16]: -0.114 (inactive) | z-score [17]: -0.347 (inactive) | z-score [18]: -1.28 (inactive) | z-score [19]: 0.0541 | composite z-score [20]: -0.122

CCCCC#C[C@@H]1C=C[C@H](OC(C)=O)[C@@H](COC(C)=O)O1
z-score [1]: -0.0464 | z-score [2]: -0.515 | z-score [3]: -1.14 | z-score [4]: -3.37 | z-score [5]: -3.02 | z-score [6]: -1.24 | z-score [7]: 0.378 (inactive) | z-score [8]: -0.746 | z-score [9]: -2.22 | z-score [10]: 0.451 (inactive) | z-score [11]: 0.693 | z-score [12]: -1.44 (inactive) | z-score [13]: -3.24 (inactive) | composite z-score [14]: -0.216 (inactive) | z-score [15]: 0.909 (inactive) | z-score [16]: -0.667 (inactive) | z-score [17]: -0.233 (inactive) | z-score [18]: -0.248 (inactive) | z-score [19]: -1.82 | composite z-score [20]: 0.474

CO[C@@H]1COC(=O)[C@@H](C)NC(=O)CC=C[C@@H](C)[C@H](NS(=O)(=O)c2ccc(C)cc2)COC(=O)[C@H](C)NC(=O)CC=C[C@H]1C
z-score [1]: 0.458 | z-score [2]: 0.177 | z-score [3]: 0.196 | z-score [4]: -0.0848 | z-score [5]: -0.036 | z-score [6]: -0.125 | z-score [7]: -0.172 (inactive) | z-score [8]: 0.51 | z-score [9]: 0.468 | z-score [10]: 1.33 (inactive) | z-score [11]: 0.63 | z-score [12]: -0.673 (inactive) | z-score [13]: 0.416 (inactive) | composite z-score [14]: 0.0059 (inactive) | z-score [15]: -0.212 (inactive) | z-score [16]: -0.489 (inactive) | z-score [17]: 1.39 (inactive) | z-score [18]: 0.428 (inactive) | z-score [19]: 1.08 | composite z-score [20]: -0.202

COC(=O)[C@@H]1CC[C@H](C)[C@@H](c2ccc(C)cc2)N1C(=O)c1ccc(C=NO[C@@H]2O[C@H](COC(C)=O)[C@@H](OC(C)=O)[C@H](OC(C)=O)[C@H]2OC(C)=O)cc1
z-score [1]: -1.3 | z-score [2]: 0.216 | z-score [3]: -0.373 | z-score [4]: -0.82 | z-score [5]: -1.17 | z-score [6]: 2.74 | z-score [7]: 0.28 (inactive) | z-score [8]: -0.139 | z-score [9]: 0.155 | z-score [10]: 0.855 (inactive) | z-score [11]: -0.124 | z-score [12]: 0.786 (inactive) | z-score [13]: 0.952 (inactive) | composite z-score [14]: -2.7 (inactive) | z-score [15]: -0.172 (inactive) | z-score [16]: 0.178 (inactive) | z-score [17]: -1.44 (inactive) | z-score [18]: -1.65 (inactive) | z-score [19]: 0.369 | composite z-score [20]: 0.0131

COC(=O)CC=C[C@@H](C)[C@@H](C=NOCC[C@@H]1C=C[C@H](OC(C)=O)[C@@H](COC(C)=O)O1)OC
z-score [1]: 1.29 | z-score [2]: -0.0264 | z-score [3]: 0.436 | z-score [4]: -0.616 | z-score [5]: 0.238 | z-score [6]: -0.514 | z-score [7]: -0.43 (inactive) | z-score [8]: -0.133 | z-score [9]: -0.324 | z-score [10]: -0.393 (inactive) | z-score [11]: -0.269 | z-score [12]: 0.557 (inactive) | z-score [13]: -0.104 (inactive) | composite z-score [14]: 0.558 (inactive) | z-score [15]: -0.242 (inactive) | z-score [16]: 0.47 (inactive) | z-score [17]: 0.157 (inactive) | z-score [18]: 0.138 (inactive) | z-score [19]: -0.325 | composite z-score [20]: 0.0506

O=C(NN=C1C[C@@H](O)[C@@H](O)[C@@H]2[C@@H]3C(=O)N(C4CCCCC4)C(=O)[C@@H]3CC[C@H]12)OCc1ccccc1
z-score [1]: 0.215 | z-score [2]: 0.0766 | z-score [3]: -0.822 | z-score [4]: -0.816 | z-score [5]: -0.284 | z-score [6]: -1.14 | z-score [7]: -0.458 (inactive) | z-score [8]: 0.219 | z-score [9]: 0.703 | z-score [10]: -0.401 (inactive) | z-score [11]: -0.383 | z-score [12]: 0.112 (inactive) | z-score [13]: -0.531 (inactive) | composite z-score [14]: -0.135 (inactive) | z-score [15]: 0.307 (inactive) | z-score [16]: -0.182 (inactive) | z-score [17]: 0.061 (inactive) | z-score [18]: -0.0133 (inactive) | z-score [19]: -0.901 | composite z-score [20]: 0.0942

CCOC(=O)NN=C1C[C@@H](O)[C@@H](O)[C@@H]2[C@@H]3C(=O)N(c4cccc(Oc5ccccc5)c4)C(=O)[C@@H]3CC[C@H]12
z-score [1]: 0.285 | z-score [2]: 1.01 | z-score [3]: -0.0233 | z-score [4]: 0.0687 | z-score [5]: 0.443 | z-score [6]: 1.03 | z-score [7]: 0.675 (inactive) | z-score [8]: 0.00981 | z-score [9]: -1.56 | z-score [10]: -0.263 (inactive) | z-score [11]: 0.287 | z-score [12]: -0.946 (inactive) | z-score [13]: -1.12 (inactive) | composite z-score [14]: -1.59 (inactive) | z-score [15]: 1.05 (inactive) | z-score [16]: -1.39 (inactive) | z-score [17]: 0.0624 (inactive) | z-score [18]: -0.642 (inactive) | z-score [19]: 0.529 | composite z-score [20]: -0.106

CCOC(=O)[C@H](CC(C)C)NC(=O)CCC1CC(OC(=O)NCc2cccc3ccccc23)CC2(CCCC(COC(=O)NCc3cccc(C(F)(F)F)c3)O2)O1 (stereo not given in full)
z-score [1]: -0.442 | z-score [2]: -0.302 | z-score [3]: 0.8 | z-score [4]: 0.484 | z-score [5]: 0.38 | z-score [6]: 0.936 | z-score [7]: 0.346 (inactive) | z-score [8]: 0.0118 | z-score [9]: -0.851 | z-score [10]: -0.75 (inactive) | z-score [11]: -0.189 | z-score [12]: -0.31 (inactive) | z-score [13]: 0.0223 (inactive) | composite z-score [14]: -0.161 (inactive) | z-score [15]: 0.687 (inactive) | z-score [16]: 0.388 (inactive) | z-score [17]: 0.939 (inactive) | z-score [18]: 1.08 (inactive) | z-score [19]: 0.639 | composite z-score [20]: -0.206
